# Compound activity: PubChem, National Center for Advancing Translational Sciences (NCATS)
# RXFP1 antagonist: qHTS Assay for Antagonists of the Relaxin Receptor RXFP1 | Relaxin receptor 1 (Homo sapiens), Q9HBX9 | HEK293-RXFP1, relaxin-stimulated cAMP HTRF, 30 min; stronger effect = lower value | activity change, negative = inhibition, % at 57.5 µM | 350,000 tested, 0.59% active | AID 1259400, 2018;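 active means activity change of -60% or lower, but not beyond a set lower limit; inconclusive means change between -60% and -40%, or beyond the set limit; inactive means change above -40%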; further: on the % scale 0 is the no-effect control and ±100 the full control effect
# Akt phos inh: HTS Assay for Inhibitors of Akt Phophorylation: Primary Screen. Neuro2A IGF-stimulated pAkt S473 HTRF, 20 min; stronger effect = lower value. activity change, % for hits at 50 µM. 360,000 tested, 0.32% active. AID 651550, 2012; in the data active means activity change below about -80%; inconclusive means mostly about -51% to -80%; further: on the % scale 0 is the no-effect control and ±100 the full control effect
#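 Neuro2A cells (4,500/well, DMEM with 0.5% FBS) were treated with compound at a single 50 µM final concentration, stimulated with 6 nM IGF for 20 min at 37 °C, and lysed. Phospho-Akt Ser473 was read by HTRF as 665/615 ratio ×10^4.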
# gsp ag: qHTS for Agonist of gsp, the Etiologic Mutation Responsible for Fibrous Dysplasia/McCune-Albright Syndrome: qHTS; gsp mutant cells, cAMP HTRF, 30 min; AID 624287, 2012; Potency, µM (titrated, usually from 76.9 µM), for the others: at the top dose activation (cAMP increase), hits mostly activators; 340,000 tested, 0.13% active; active means well fitted activation curve with a large enough effect; inconclusive means small, poorly fitted or top-dose-only effect, or another doubt; inactive means no such curve, though single readings can be large or run the other way; cell line not stated here;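 further: phosphodiesterase inhibitor Ro 20-1724 added with compounds to block cAMP breakdown; potency means the concentration at half of the fitted maximal effect; nearly all actives have a fitted effect of over 60% in size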
#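 Cells in DMEM/10% FBS with G418 were pretreated with compounds in DMSO plus […] (300 uM stock) for 30 min at 37C. cAMP was measured by HTRF (cAMP-d2 plus anti-cAMP antibody-K) after 30 min at room temperature.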
# RXFP1 ag: qHTS Assay for Agonists of the Relaxin Receptor RXFP1; Potency, µM (highest dose often 57.5 µM), inactives show at the highest dose activation, most hits filed as activators; AID 2676, 2010; HEK293T-RXFP1 cAMP TR-FRET, 30 min; response scale: percent of porcine relaxin response, buffer zero; Relaxin receptor 1 (Homo sapiens), Q9HBX9; 370,000 tested, 0.3% active; active means well fitted activation curve with a large enough effect; inconclusive means small, poorly fitted or top-dose-only effect; further: potency means the concentration at half of the fitted maximal effect; on the % scale 0 is the no-effect control and ±100 the full control effect; nearly all actives have a fitted effect of over 60% in size
#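 cAMP rise read by TR-FRET after 30 min, 37C compound exposure (up to 58 uM) in RXFP1-transfected HEK293 cells with Ro 20174 present. EC50 from Hill-equation fits, with 29 nM porcine relaxin as 100% and buffer as basal.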
# gsp antagonist: qHTS for Antagonists of gsp, the Etiologic Mutation Responsible for Fibrous Dysplasia/McCune-Albright Syndrome: qHTS; gsp-mutant cells, cAMP HTRF, 30 min; 340,000 tested, 0.4% active; Potency, µM (doses to about 76.9 µM), inactives show at the top dose activity change, negative = inhibition, actives largely listed as inhibitors; calls by dose curve; cell line not stated here;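 further: intracellular cAMP measured with PDE inhibitor Ro 20-1724 present during compound exposure; potency means the concentration at half of the fitted maximal effect; on the % scale 0 is the no-effect control and ±100 the full control effect; nearly all actives have a fitted effect of over 65% in size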
#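 Measurement of cellular cAMP by homogeneous time-resolved fluorescence following a 30 min compound exposure at 37C. The PDE inhibitor […] was present throughout; the assay buffer was DPBS with 0.05% BSA and 0.005% Tween 20.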
# ClpP mod: qHTS Assay for Activators of ClpP | ATP-dependent Clp protease proteolytic subunit (Bacillus subtilis (strain 168)), P80244 | purified B. subtilis ClpP, FRET peptide cleavage, 20 min | Potency, µM (series often up to 57.5 µM), without a hit: at the top dose activity change, negative = active | 340,000 tested, 1.9% active | AID 651965, 2013; active means well fitted falling curve with a large enough effect; inconclusive means small, poorly fitted or top-dose-only effect; inactive means no such curve, though single readings can be large or run the other way; further: potency means the concentration at half of the fitted maximal effect; the source files actives as falling curves though it sought activators and does not explain the sign; nearly all actives have a fitted effect of over 65% in size
#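 Buffer: 100 mM Tris/HCl pH8, 100 mM KCl, 0.05% low protease BSA, 2.5% glycerol, 0.01% Tween-20. ClpP 10 microg/mL final; 20 min RT; delta FRET normalized to ADEP and DMSO controls.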
# Starred values were filed as active, the others as inactive; i = inactive; ? = inconclusive; · = no result shown; ! = not confirmed by another sample; [ ] = remark or other dose. Rows were chosen to be rich in hits. Some 2.7% of all compounds tested hit in one or more screens of this group.
SMILES,RXFP1 antagonist,Akt phos inh,gsp ag,RXFP1 ag,gsp antagonist,ClpP mod
Cc1cccn2c(=O)c(C(=O)NC3CCCCC3C)c(O)nc12 (configuration not stated),-10,i,-5%,4%,-4%,28µM*
C=CCNc1nc2c(c(=O)[nH]c(=O)n2C)n1CCCCC,2,-114%*,5%,4%,-1%,-1%
COCCCNc1ncnc2onc(-c3ccc(F)cc3)c12,3,·,·,0%,·,6%
Cc1cc(C(=O)NCCCn2ccnc2)sc1-c1ccccc1,24,i,17%,3%,-3%,22µM*
COc1ccccc1CCNC(=O)c1ccc2c(c1)c(C)c(C)n2Cc1ccc(Cl)cc1,-16,·,·,0%,·,?
Cc1cccc(N2CCN(C(=O)c3nn(C)c4c3CS(=O)(=O)c3ccccc3-4)CC2C)c1 (configuration not stated),14,i,9%,-4%,35µM*,-3%
COc1ccccc1-c1c(C#N)c(N)nc2c1CCc1ccccc1-2,-2,i,-2%,-1%,4%,1.8µM*
O=S1(=O)N=C(Nc2cccc(C(F)(F)F)c2)c2ccccc21,-5,·,·,2%,·,12%
N#Cc1nc(-c2ccccc2Cl)oc1N1CCN(C(=O)c2ccco2)CC1,-1,i,?,0%,-3%,3%
Cc1ccc2ncc(C(=O)N3CCN(c4ccccc4F)CC3)c(=O)n2c1,-2,·,·,18%,·,-12%
O=C(COC(=O)c1ccc(O)cc1O)Nc1cc(-c2ccccc2)nn1-c1ccccc1,-73*,i,-10%[15.4 µM],-1%,35µM*,·
O=C1NC(=O)c2cc(NC(=O)C3CCCO3)ccc21 (configuration not stated),-12,i,-14%,0%,11%,28µM*
O=C(OCc1cc(=O)n2cc(Br)ccc2n1)C1COc2ccccc2O1 (configuration not stated),-10,i,10µM*,9%,-4%,-16%
C=CCn1c(C)c(C(C)=O)c(N2CCN(c3ccccc3)CC2)nc1=S,-5,-105%*,-106%,0%,2%,0%
CC(=O)OCC1=C(C(=O)O)N2C(=O)[C@@H](NC(=O)CSc3ccncc3)[C@H]2SC1,-92*!,i,-7%[15.4 µM],2%,10%,·
COC(=O)C1=C(C)NC2=C(C(=O)C(C(=O)OC)C(c3ccc(OC)cc3)C2)C1c1ccccn1 (configuration not stated),-3,i,-38%,3%,-5%,?
Cc1ccc(-n2c(=O)c3sccc3n(Cc3cc(=O)n4ccccc4n3)c2=O)cc1,-11,i,-21%,14%,1%,32µM*!
Cc1ccc(Cn2c(SCc3ccc(C(=O)O)cc3)nc3cccnc32)cc1,-26,·,·,4%,·,28µM*
COc1ccc(C2c3c(n(C)c4ccccc34)C(=O)N2CC(=O)Nc2ccc(C)cc2Cl)cc1 (configuration not stated),-8,·,·,2%,·,32µM*
Cc1nn(C)cc1CNC(=O)C1CCC(=O)N(Cc2cccc(C(F)(F)F)c2)C1 (configuration not stated),1,i,-12%,0%,5%,25µM*
CC(C)(C)n1nnnc1C(c1cc2ccccc2o1)N1CCN(C(=O)OCc2ccccc2)CC1 (configuration not stated),·,i,·,·,·,-13%
Cc1ccccc1OCC(=O)NNC(=O)c1ccc(-c2ccccc2)cc1,-7,-83%*,-15%,1%,13%,-5%
Nc1c(I)cc(I)c(C(=O)N(CCC(=O)O)c2ccccc2)c1I,-19,·,·,·,·,·
NC(=O)COc1ccc(NC(=O)OCc2ccccc2)cc1,1,-107%*,-45%,2%,3%,32µM*
COCCn1nnnc1C(C(C)C)N(Cc1ccccc1)Cc1cc2cc(OC)ccc2[nH]c1=O (configuration not stated),0,i,?,12%,-1%,-21%
